Data reported in ChEMBL document CHEMBL3433997, “St. Jude Leishmania screening dataset” (2016).

Target: Glucose transporter (Leishmania mexicana) (UniProt O61059)
Test: ST_JUDE_LEISH: Cytotoxicity at 2uM final concentration against transgenic Leishmania Mexicana promastigotes LmGT2 that are glucose transport deficient and complemented with the L. Mexicana glucose transporter 2. Activity is measured by DNA content using SYBR green in vitro
Format: functional

Q: For `COC(=O)c1cccc(N2CCN(CCCNC(=O)/C(=C/C=C/c3cc4cc(Cl)c(Cl)cc4[nH]3)OC)CC2)c1`, which inhibition is on record?
A: -1.57%

Q: Which inhibition does the source give for `Cc1noc(-c2ccc(NC[C@@H](C)NC[C@H](O)c3cccc(Cl)c3)cc2)n1` here?
A: 4.26%

Q: With `COc1ccc(-c2cc(C(=O)N[C@@H](CC3CCCCC3)C(=O)NCCN3CCCCC3)ccc2O)cc1` as the compound, how does the inhibition read?
A: -0.35%

Q: How did the inhibition turn out when `O=C(CCCCCNC(=O)c1ccc(O)c(-c2cccc(C(F)(F)F)c2)c1)NCCN1CCCCC1` was run?
A: 0.5%

Q: How did the inhibition turn out when `Nc1cccc(CNCc2cccc(-c3ccc(-c4nc5cc(C(F)(F)F)ccc5[nH]4)cc3)c2)c1` was run?
A: 3.77%

Q: With `CCCCOC(=O)C1=C(C)NC2=C(C(=O)CCC2)C1c1ccc(OC)c(Br)c1` (stereo not given) as the compound, how does the inhibition read?
A: -1.96%

Q: `COc1ccc2c(=O)c(I)c(C)[nH]c2c1` was tested. Which inhibition did it give?
A: -3.12%

Q: For `N=C(N)NCCCC(=O)NCC(N)=O`, which inhibition is on record?
A: 2.28%

Q: `COc1ccc2ncc(Cl)c([C@@H](O)CN3CCC(NCc4cc5c(cn4)OCCO5)CC3)c2c1` was tested. Which inhibition did it give?
A: 1.19%

Q: Which inhibition does the source give for `CN(C)c1ccc(NC(=O)Nc2ccnc3ccccc23)cc1Br` here?
A: 6.85%

Q: `CC(C)(C)c1ccc(-c2ccccc2CNC(=O)c2cccc(O)c2)cc1` was tested. Which inhibition did it give?
A: 7.1%

Q: How did the inhibition turn out when `CC(=O)c1cccc2cc(C(=O)NC3CCC(CCN4CCc5ccc(C#N)cc5C4)CC3)[nH]c12` (stereo not given) was run?
A: -0.27%

Q: Which inhibition does the source give for `CC(CCCCOCCc1ccccc1)NCC(O)c1cc(Cl)c(N)c(Cl)c1` (stereo not given) here?
A: 2.18%

Q: `CS(=O)(=O)CCNCc1cc(-c2cc3ncnc(Nc4ccc(OCc5cccc(F)c5)c(Cl)c4)c3s2)cs1` was tested. Which inhibition did it give?
A: 5.4%

Q: `Cc1cc(N[C@@H](CC(C)C)C(=O)NCCOc2ccccc2)nc(Nc2ccccc2)n1` was tested. Which inhibition did it give?
A: 1.29%

Q: With `COc1ccccc1NC(=S)N/N=C/c1ccc(O)cc1O` as the compound, how does the inhibition read?
A: 0.42%

Q: Which inhibition does the source give for `Nc1nc2c(ncn2COC2COP(=O)(O)OC2)c(=O)[nH]1` (stereo not given) here?
A: 12.3%

Q: For `Cc1nn(-c2ccccc2)nc1C(=O)N(Cc1ccc(-c2ccc(CNCCc3ccc(S(C)(=O)=O)cc3)cn2)cc1)C1CC1`, which inhibition is on record?
A: 2.91%

Q: How did the inhibition turn out when `CC(CN1CCN(C)CC1)C(=O)Nc1ccc(-c2ccc(-c3nc4cc(C(F)(F)F)ccc4[nH]3)cc2)cc1` (stereo not given) was run?
A: 2.49%

Q: With `Cc1nnc(-c2ccc3ccccc3c2)c2cn(-c3cccc([N+](=O)[O-])c3)nc12` as the compound, how does the inhibition read?
A: 3.91%

Q: How did the inhibition turn out when `Cc1[nH]c2ccc(-c3ccccc3)cc2c(=O)c1Br` was run?
A: -0.5%

Q: `CN1CCC(NCc2ccc(-c3cccc(S(=O)(=O)NCC4CCCO4)c3)cc2)CC1` (stereo not given) was tested. Which inhibition did it give?
A: 6.61%

Q: How did the inhibition turn out when `CC(C)[C@H](NC(=O)c1ccc(O)c(-c2ccc(Cl)c(Cl)c2)c1)C(=O)NCCN(C)C` was run?
A: 1.16%

Q: With `Cc1[nH]c(C)c(-c2ccc(-c3ccccc3Cl)nc2)c(=O)c1Br` as the compound, how does the inhibition read?
A: -0.05%

Q: For `COc1ccc2c(NN=Cc3cccc(C)n3)ccnc2c1`, which inhibition is on record?
A: 5.4%

Q: How did the inhibition turn out when `CCN(C)c1cc(C(=O)N[C@@H](Cc2ccccc2)[C@H](O)CNC(C)(C)c2cccc(OC)c2)cc(N2CCCC2=O)c1` was run?
A: 4.41%

Q: With `O=C(/C=C/c1ccc(Cl)c(Cl)c1)NCCCCCN1CCC(NC(=O)Nc2cc(Cl)nc(Cl)c2)CC1` as the compound, how does the inhibition read?
A: 0.44%

Q: Which inhibition does the source give for `Cn1cc(CN2CCCC(COC(c3ccccc3)c3ccccc3)C2)cn1` (stereo not given) here?
A: 2.57%

Q: Which inhibition does the source give for `COc1ccc2nccc([C@@H](O)CN3CCC(NS(=O)(=O)c4cc5c(cc4Cl)SCC(=O)N5)CC3)c2c1` here?
A: -0.41%

Q: How did the inhibition turn out when `CN1CCN(Cc2cccc(-c3ccc4c(Nc5ccc(Oc6ccccc6)cc5)ccnc4c3)c2)CC1` was run?
A: 18.6%

Q: For `O=C(C=Cc1ccc(Cl)c(Cl)c1)NCCCCCN1CCC(CCCNS(=O)(=O)c2ccc(Br)cc2)CC1`, which inhibition is on record?
A: 4.73%

Q: How did the inhibition turn out when `COc1cccc(Nc2nc(Nc3cccc(C#N)c3)cc(C(F)(F)F)n2)c1` was run?
A: 6.05%

Q: How did the inhibition turn out when `CC(C)(C)c1ccc(-c2cc3c(ccc4nc(N)nc(N)c43)[nH]2)cc1` was run?
A: -0.3%

Q: Which inhibition does the source give for `COc1ccccc1C1CCN(C2CCC(NC(=O)c3cc4cc(C(C)C)ccc4[nH]3)CC2)CC1` (stereo not given) here?
A: 9.55%

Q: How did the inhibition turn out when `CC[C@H](C)CNC(=O)c1cccc(-c2cccc(CN3CCC(N4CCCC4)CC3)c2)n1` was run?
A: -0.2%

Q: `CN1CCN(c2cc(-c3ccncc3)nc(-c3cccnc3)n2)CC1` was tested. Which inhibition did it give?
A: 3%

Q: `NC1=Nc2ccc(Cl)cc2C1(O)c1ccccc1` (stereo not given) was tested. Which inhibition did it give?
A: 0.97%

Q: With `Cc1ccccc1C1CCN(C2CCC(NC(=O)/C=C/c3cccc(F)c3F)CC2)CC1` (stereo not given) as the compound, how does the inhibition read?
A: 6.25%

Q: Which inhibition does the source give for `CCN(CC)c1nc(Nc2cc(C)ccc2C)nc(Nc2ccccc2O)n1` here?
A: 4%

Q: Which inhibition does the source give for `Cc1nc2nc(N)nc(N)c2c(C)c1Cc1ccc([N+](=O)[O-])cc1` here?
A: -0.24%
